# Assay results from paper PMC4336329 (PLoS ONE, 2015).
# Out of some 310,000 compounds screened, about 14,000 (4.5%) showed an effect of 50% or more. Effects have a minus sign here. Only a selection was taken, and strong results are over-represented in it overall.
# Molecular target: human ether-à-go-go-related gene (hERG) potassium channel (human, UniProt Q12809)
# Test: primary screen, population patch clamp on CHO cells stably expressing hERG; higher = less effect of the substance
# 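Note: peak tail current of the secondary pulse compared with the same well before compound.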
# Sequence of human ether-à-go-go-related gene (hERG) potassium channel (Q12809 whole entry, looked up): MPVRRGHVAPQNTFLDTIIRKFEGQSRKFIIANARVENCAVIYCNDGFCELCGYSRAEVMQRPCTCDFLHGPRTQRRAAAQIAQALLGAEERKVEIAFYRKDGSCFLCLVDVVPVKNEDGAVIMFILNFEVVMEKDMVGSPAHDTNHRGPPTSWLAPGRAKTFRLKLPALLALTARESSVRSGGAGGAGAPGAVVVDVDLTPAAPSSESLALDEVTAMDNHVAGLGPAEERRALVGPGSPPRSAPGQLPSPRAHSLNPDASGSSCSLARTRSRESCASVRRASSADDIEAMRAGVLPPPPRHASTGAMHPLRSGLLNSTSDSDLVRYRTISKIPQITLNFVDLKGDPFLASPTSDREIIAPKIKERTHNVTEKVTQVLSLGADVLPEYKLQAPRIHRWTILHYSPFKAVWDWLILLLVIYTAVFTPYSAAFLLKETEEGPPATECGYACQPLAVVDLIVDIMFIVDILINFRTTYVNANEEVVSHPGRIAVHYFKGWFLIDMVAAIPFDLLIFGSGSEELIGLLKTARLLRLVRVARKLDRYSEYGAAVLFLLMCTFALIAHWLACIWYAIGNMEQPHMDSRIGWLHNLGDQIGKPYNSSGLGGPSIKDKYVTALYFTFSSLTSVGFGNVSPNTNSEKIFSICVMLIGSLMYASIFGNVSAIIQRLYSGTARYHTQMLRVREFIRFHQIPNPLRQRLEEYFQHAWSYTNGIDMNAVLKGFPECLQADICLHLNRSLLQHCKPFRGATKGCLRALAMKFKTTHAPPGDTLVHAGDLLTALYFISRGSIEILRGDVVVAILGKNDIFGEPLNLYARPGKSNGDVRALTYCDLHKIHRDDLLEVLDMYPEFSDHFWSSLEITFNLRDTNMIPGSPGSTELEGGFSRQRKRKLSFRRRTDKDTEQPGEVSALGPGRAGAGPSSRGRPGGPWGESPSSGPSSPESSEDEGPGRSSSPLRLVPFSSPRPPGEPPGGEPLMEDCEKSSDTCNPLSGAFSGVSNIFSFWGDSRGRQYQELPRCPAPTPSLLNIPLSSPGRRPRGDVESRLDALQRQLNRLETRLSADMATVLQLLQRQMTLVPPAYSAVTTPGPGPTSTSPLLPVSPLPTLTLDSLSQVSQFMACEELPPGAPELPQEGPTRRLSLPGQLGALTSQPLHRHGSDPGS
row,SMILES,"hERG current change (%, negative = inhibition) at 10uM [%]"
1,O=C1NC(=O)N(CCc2ccc(F)cc2)C(=O)/C1=C/c1cccs1,16.1
2,CCn1c(SCC(=O)NC(=O)c2ccccc2OC)nc2ccccc21,-70.8
3,Cl.O=C(c1ccco1)N1CCN(C(c2ccccc2Cl)c2nnnn2CC2CCCO2)CC1 (centres unmarked),-12.3
4,CCc1ccccc1NC(=O)c1ccccc1N1C(=O)C2C3C=CC(C3)C2C1=O (centres unmarked),18.3
5,CC(c1ccccc1)N(CCC(c1ccccc1)C1CCOC(C)(C)C1)C(=O)c1ccco1 (centres unmarked),-22.2
6,COc1ccc(C2CC(c3ccccc3)Nc3nc(NC(=O)c4ccco4)nn32)cc1 (centres unmarked),-64.4
7,COc1ccc(NN=Nc2ccc([N+](=O)[O-])cc2)cc1,19.1
8,Cc1cc2nc(C3CCN(Cc4nnnn4Cc4cccs4)CC3)[nH]c2cc1C,-83
9,CCC(=O)Nc1ncc2c(n1)CC(c1ccco1)CC2=O (centres unmarked),7.92
10,C=CCNC(=O)c1ccc2nc(-c3ccccc3)c(-c3ccccc3)nc2c1,-15.4
11,O=C(CCN1N=C(c2ccccc2)CCC1=O)NCCCN1CCOCC1,21.2
12,COc1ccccc1CN1C[C@@H]2C[C@@H](c3cccc(C)c3)N3CCC[C@@]23C1=O,-37
13,COCCC(=O)N1CCC(Oc2ccc(C(=O)NCCCC3CCCC3)cc2)CC1,-37.3
14,O=S(=O)(c1cccc2cccnc12)N1CCN(Cc2ccccc2)CC1,-0.188
15,Cn1c(SCCS(=O)(=O)c2ccc(Cl)cc2)nnc1-c1ccccc1,-19.3
16,CC(=O)N1c2ccccc2C(C)(C)C2CCC(C)CC21 (centres unmarked),-8.9
17,CC(NC(=O)/C=C/c1ccccc1[N+](=O)[O-])C1CC2CCC1C2 (centres unmarked),8.42
18,Cc1sc(NC(=O)CN(Cc2ccccc2)C(=O)C(C)C)c(C(N)=O)c1C,-0.293
19,C/C(=N\NC(=O)c1nnn(-c2nonc2N)c1CSc1ccc(C)cc1)c1ccco1,-9.04
20,C#CC[N+](C)(C)CCCCCCCCCC.[Br-],-38.4
21,Cc1cccc(NC(=O)CSc2nc3ccccc3c3nc(CCc4c(C)n[nH]c4C)nn23)c1,-9.44
22,O=C(c1cccc(S(=O)(=O)NCc2ccccc2)c1)N1CCN(c2cccc(C(F)(F)F)c2)CC1,-4.17

row,SMILES,"hERG current change (%, negative = inhibition) at 10uM [%]"
1,O=C(COc1cccc2cccnc12)NNC(=S)Nc1ccccc1,-25.8
2,Cc1[nH]c2ccc(C(=O)N3CCN(C)CC3)cc2c1C,30.8
3,COC(=O)c1c(S(C)(=O)=O)nc(-c2ccccc2)[nH]c1=O,-2.13
4,CN1CCN(c2ccccc2NC(=O)c2ccc(-c3ccccc3[N+](=O)[O-])o2)CC1,-67.9
5,Cc1ccc(C)c2[nH]c(=O)c(CN(Cc3ccco3)S(=O)(=O)c3ccc4c(c3)OCCO4)cc12,9.44
6,O=C(CCc1nc2ccccc2[nH]1)NCc1ccc2c(c1)OCO2,-38.1
7,COc1cccc(CNCc2ccc3c(c2)OCO3)c1.O=C(O)C(=O)O,13.7
8,O=C1Nc2ccc(Br)cc2C12NNc1ccccc1O2 (centres unmarked),23.9
9,O=C(c1ccccc1)N1CCN(C(=O)c2ccc(OC(F)(F)F)cc2)CC1,-62.8
10,OCCC1CN(CCCc2ccccc2)CCN1Cc1ccc(F)cc1 (centres unmarked),-66.6
11,COc1ccc(CC2(CO)CCN(C(C)Cc3ccc(Cl)cc3)CC2)cc1 (centres unmarked),-80.4
12,Cl.OCCN(Cc1ccccc1)CC(O)COc1ccc(-c2ccccc2)cc1 (centres unmarked),-28.3
13,COc1ccc(OC)c(NC(=S)NCc2cccnc2)c1,8.59
14,Cc1ccc(Nc2nc(N)c([N+](=O)[O-])c(N3CCC(C)CC3)n2)cc1C,7.13
15,O=C(NC1CCCC1)C(c1cccnc1)N(C(=O)c1csnn1)C1CCCC1 (centres unmarked),13
16,CCOc1ccc(OCCCC(=O)Nc2nc3ccccc3[nH]2)cc1,12
17,O=C(NCCOC(=O)c1ccccc1)c1ccccc1,10.2
18,COc1cccc(NC(=O)CCc2nnc3ccc(N4CCN(c5cccc(OC)c5)CC4)nn23)c1,13.6
19,COc1ccccc1-c1nn(-c2ccccc2)cc1C(=O)NCC(c1ccco1)N1CCCC1 (centres unmarked),-53
20,COc1cccc(CN2CCN(CCCc3ccccc3)C(CCO)C2)c1OC (centres unmarked),-48.6
21,COc1cccc(Oc2coc3cc(OC(=O)N4CCOCC4)ccc3c2=O)c1,-4.27
22,COCCSc1nnc(NS(=O)(=O)c2ccc(F)cc2)s1,3.84

row,SMILES,"hERG current change (%, negative = inhibition) at 10uM [%]"
1,O=C(CN1C(=O)NC2(CCCCCC2)C1=O)Nc1ccc(S(=O)(=O)N2CCOCC2)cc1,9.75
2,Cn1c(N)c(C(=O)COC(=O)CSc2ccc(Cl)cc2)c(=O)n(C)c1=O,-61.2
3,COc1ccccc1NC(=O)/C(C#N)=C/c1ccc(OCCN2CCOCC2)c(OC)c1,-6.48
4,Cc1c(CCC(=O)NCC(=O)NCC(=O)O)c(=O)oc2cc3oc4c(c3cc12)CCCC4,4.87
5,CCSc1nnc(NC(=O)Cc2ccccc2OC)s1,13
6,CCCN1CCC(NC(=S)Nc2ccc([N+](=O)[O-])cc2)CC1,-52.6
7,COC(=O)c1c(SCC(=O)NC2CCCCC2)[nH]c2ccccc2c1=O,-0.717
8,CC(C(=O)N1CCOCC1)c1ccc([N+](=O)[O-])cc1 (centres unmarked),9.94
9,Cc1cc(C(=O)Nc2nccs2)c2cc(F)ccc2n1,7.7
10,CC(Sc1ccc(S(=O)(=O)N2CCOCC2)cn1)C(=O)Nc1ccc(Cl)cc1Cl (centres unmarked),-56.1
11,Cc1ccc(C(=O)N(Cc2cccs2)C2CCS(=O)(=O)C2)cc1 (centres unmarked),0.98
12,Cc1cccc2sc(NC(=O)CN(C)S(=O)(=O)c3ccc(Br)s3)nc12,-2.49
13,COc1ccc2[nH]cc(CCN3C(=O)CCC3=O)c2c1,10.7
14,COC(CNc1ccc([N+](=O)[O-])c(NCC(OC)OC)c1C#N)OC,5.62
15,CCC(C)(C)n1nnnc1C(c1ccccc1F)N1CCN(C(=O)c2ccco2)CC1 (centres unmarked),-13.9
16,COc1ccc(NC(=O)CC2SC(=O)NC2=O)cc1 (centres unmarked),26.8
17,Cc1nc2cc(-c3ccccc3)nn2c(C)c1CCC(=O)NC(C)c1ccc2c(c1)OCCO2 (centres unmarked),-50.8
18,O=C(N1CCN(c2ccc(F)cc2)CC1)C12CC3CC(CC(C3)C1)C2,5.05
19,COc1ccc(Br)cc1C(=O)Nc1ccccc1N1CCN(C(=O)c2ccccc2)CC1,-52.4
20,CCCn1c(=N)n(CC(O)COc2cccc(C)c2)c2ccccc21.Cl (centres unmarked),-71.3
21,CCC(NC(=O)c1ccc([N+](=O)[O-])cc1[N+](=O)[O-])c1ccccc1 (centres unmarked),-56
22,Cc1cc(C(=O)OCC(=O)Nc2cccc(F)c2)c(C)n1C1CC1,-2.59

row,SMILES,"hERG current change (%, negative = inhibition) at 10uM [%]"
1,CCNC(=O)COC(=O)c1cc(-c2ccccc2)nn1-c1ccccc1,-61.8
2,COC(=O)C1=C(C)N=C2SCCC(=O)N2C1c1cccs1 (centres unmarked),10.4
3,COC(=O)c1[nH]c2cc(OC)ccc2c1NC(=O)CCN1CCCC(C)(C)C1,-39.4
4,c1cc(CNCCc2ccc3c(c2)OCO3)ccn1,18.3
5,CCN(CC)CCN(C(=O)CCS(=O)(=O)c1ccccc1)c1nc2cc3c(cc2s1)OCO3.Cl,-20.6
6,CCC(=O)/C=C1\Sc2ccc(OC)cc2N1CCO,-0.298
7,COc1cccc2cc(C(=O)N3CCN(C(=O)c4ccccc4)CC3)c(=O)oc12,7.71
8,CC(NC(=O)NC1CCCCC1)C(c1cccs1)N1CCN(C)CC1 (centres unmarked),-8.03
9,COc1ccc(Cl)cc1NC(=O)NCC1CCN(C(=O)OC(C)(C)C)CC1,4.67
10,COc1ccc(CCNc2nc(N3CCOCC3)nc(N3CCOCC3)n2)cc1OC,3.45
11,COc1cc(/C=N/NC(=O)COc2ccc(-n3cnnn3)cc2)ccc1OCC(N)=O,17.3
12,O=C(C1=C(O)C(=O)N(CCN2CCOCC2)C1c1ccccc1)c1cccs1 (centres unmarked),-2.27
13,Cc1ccc(C(=O)NNC(=O)CSc2nnc(-c3ccncc3)n2-c2ccc(C)cc2)cc1,-51.4
14,Cc1ccsc1C(=O)C1CCCN(Cc2ccccc2O)C1 (centres unmarked),-48.1
15,COc1ccc2nc(SC)cc(C)c2c1,16.5
16,CCOC(=O)Cn1c2c(c(-c3ccccc3OC)cc1=O)CCCC2,2.38
17,CCOC(=O)N1CCN(C(=O)C2CCN(C(=O)c3ccc([N+](=O)[O-])cc3)CC2)CC1,-72
18,COc1ccc(/C=C(\NC(=O)c2ccccc2)C(=O)N/N=C/c2cccnc2)cc1,-5.03
19,COc1ccccc1Nc1nc(N)nc(CSC(=S)N2CCN(c3ccccc3)CC2)n1,6.86
20,Cc1cc(C(F)(F)F)c(C#N)c(SCC(=O)NC2CC2)n1,-4.11
